# Experimental data taken from PubChem BioAssay AID686978 (National Center for Advancing Translational Sciences (NCATS), 2013).
# Among all 420,000 compounds or so, about 64,000 (15%) were called active. About 27% were inconclusive and are not listed. Only a sample is shown. Values without a mark were called inactive. Calls come from the whole dose curve; as a rule, active = well fitted inhibition curve with a large enough effect; inconclusive = small, poorly fitted or top-dose-only effect; inactive = flat fitted curve, though single readings scatter.
# Assay: qHTS for Inhibitors of human tyrosyl-DNA phosphodiesterase 1 (TDP1): qHTS in cells in absence of CPT; note: nearly all actives have a fitted effect of over 55% in size
# Conditions: DT40 Tdp1-/- hTDP1 cells, no CPT, ATP luminescence, 48 h; activity change, negative = growth inhibition: at 46.2 µM (top of the series)
# Method in brief: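 Stably hTDP1-transfected Tdp1-null chicken DT40 cells were treated with library compounds minus camptothecin and grown for at least 48 hr at 37 °C, after which cellular ATP was quantified by luminescence.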
# % is set by controls: 0 for no effect and ±100 for the full control effect; potency is the fitted concentration of half-maximal effect.
SMILES,"activity change, negative = growth inhibition",Potency
CCCC1CC(C)(C(=O)Cn2[nH]c(=O)ccc2=O)OC1=O (stereo not drawn),-8.19%,
CN(C)CCNC(=O)c1[nH]nc2c1CCc1ccccc1-2,-11.9%,
CC(=O)c1ccc(S(=O)(=O)NCCC(=O)N2CCN(c3ccccn3)CC2)cc1,-23.6%,
O=C1/C(=C/c2ccc3c(c2)OCO3)CCC/C1=C\c1ccc2c(c1)OCO2,-29.6%,
CCOC(=O)c1oc2c(CN3CCN(CCO)CC3)c(O)c(CC)cc2c(=O)c1-c1nc2ccccc2s1,,inactive
CCc1ccc(OC(C)C(=O)Nc2ccc(S(=O)(=O)Nc3cc(C)on3)cc2)cc1 (stereo not drawn),-3.93%,
COc1ccc(OC)c2[nH]c(=O)c(CCNC(=O)C(C)(C)C)cc12,-3.77%,
COc1ccc(C(=O)Oc2cc(/C=N/NS(=O)(=O)c3ccc(C)cc3)ccc2OC)cc1,-6.69%,
CO[C@H]1[C@H](NC(=O)C(C)C)c2ccccc2C12CCN(Cc1cnc(N(C)C)s1)CC2,0.79%,
CCN1CCN(CC(=O)c2cc(OC)c(OC)c(OC)c2)CC1,-11.6%,
COc1ccccc1/C=N/Nc1nc(C)c(C(C)=O)s1,-11.1%,
CC(C)[C@@H](C(=O)O)N(Cc1cccc(CN([C@H](C(=O)O)C(C)C)S(C)(=O)=O)c1)S(C)(=O)=O,-13.5%,
CSc1nc2ccc(S(=O)(=O)N3CCc4ccccc43)cc2s1,,23.1 µM (active)
Cc1ccc(N(C(=O)C(F)(F)F)C(C(=O)NC2CCCCC2)c2ccncc2)cc1C (stereo not drawn),,18.4 µM (active)
COC(=O)c1ccc(C(=O)OC)c(NC(=S)N2CCN(c3ccc(F)cc3)CC2)c1,-22.4%,
C=CC[n+]1c(-c2ccc(C)cc2)csc1NNC(=O)Nc1ccccc1,,9.2 µM (active)
O=C(NCCC1CCCCN1S(=O)(=O)c1ccccc1)C(=O)NCC1CCCO1 (stereo not drawn),4.61%,
CCN(CC)CCNS(=O)(=O)c1ccc(/C=C/C(=O)O)cc1,-7.55%,
COc1ccc2c(C(=O)c3ccc(C)cc3)n(CCC(N)=O)[n+]([O-])c2c1,-12.7%,
O=C(COC(=O)c1ccccc1SCC(=O)N1CCCC1)Nc1ccccc1OC(F)F,-28.3%,
COc1ccc(N2CCN(S(=O)(=O)c3cc(Br)cnc3N)CC2)cc1,-2.17%,
CN(C(=O)COc1ccccc1)c1nnc(-c2ccncc2)s1,-10.3%,
CCC1(C)N(O)C(C)(C)C(c2ccc(OC)cc2)=[N+]1[O-] (stereo not drawn),-0.459%,
[O-][n+]1c2c(nn1-c1ccc(Cl)c(Cl)c1)-c1nonc1CC2,-14.7%,
O=C(CCl)N(Cc1cccc([N+](=O)[O-])c1)c1cccc(Cl)c1,,4.11 µM (active)
CN(C(=O)CSc1nnc(Nc2ccccc2)s1)C1CCS(=O)(=O)C1 (stereo not drawn),-10.7%,

SMILES,"activity change, negative = growth inhibition",Potency
Cc1ccc(S(=O)(=O)N2C3C=CC(C3)C2C(=O)O)cc1 (stereo not drawn),-0.745%,
CCc1cc2c(cc3c(=O)n(CC(=O)NCCc4ccc(OC)c(OC)c4)ncn32)s1,-0.928%,
CC1CN(C(=O)CCC(=O)NCc2cccnc2)c2ccccc2O1 (stereo not drawn),-9.83%,
O=C(NC12CC3CC(CC(C3)C1)C2)N1CCCC(CO)C1 (stereo not drawn),-5.39%,
CC1CCC2(CC1)NC(=O)N(CC(=O)NCc1ccco1)C2=O (stereo not drawn),-3.31%,
Cc1ccc(Cl)c(OCC(=O)N2CCc3ccccc3C2)c1,-4.58%,
CN(C)c1ccc(/C=C2\NC(=S)N(Cc3ccccc3)C2=O)cc1,,20.6 µM (active)
Cc1c(C)n(Cc2ccc(Cl)cc2)c2ccc(C(=O)N3CCN(c4ccccc4F)CC3)cc12,,23.1 µM (active)
COc1cccc2sc(NNC(=O)c3nc4ccccc4s3)nc12,,6.51 µM (active)
Cc1cc(C)cc(C(=O)N2CCN=C2SCc2ccc([N+](=O)[O-])cc2)c1,-40.8%,
O=C(Nc1nc(-c2ccc3c(c2)OCO3)cs1)c1ccncc1,,13 µM (active)
Cc1ccc(-c2ccc(CCC(=O)O)n2-c2ccc(C(N)=O)cc2)cc1,-15.2%,
CC12CCC(C(=O)N3CCN(c4ncccn4)CC3)(c3nc4ccccc4nc31)C2(C)C (stereo not drawn),,23.1 µM (active)
COc1ccc(CCNCc2c(C(=O)O)c(C)n(Cc3cccc(C)c3)c2C)cc1OC,-25.8%,
O=C1C2C3C=CC(C3)C2C(=O)N1c1ccc(-c2nc3ccccc3c(=O)o2)cc1 (stereo not drawn),15.5%,
CCOc1ccc2nc(N3CCCC(C(=O)Nc4cc(C)ccc4C)C3)sc2c1 (stereo not drawn),,18.4 µM (active)
S=c1[nH]nc(-c2cc(-c3ccsc3)n[nH]2)n1-c1ccccc1,-20.4%,
COC(=O)c1ccccc1Sc1c(/C=N/OCc2ccc(Cl)cc2)c(C(F)(F)F)nn1C,,20.6 µM (active)
CCC1CN(CCNC(=O)c2cccnc2C)Cc2cc(OC)ccc2O1 (stereo not drawn),-18.7%,
CCN(CC)P(=O)(C(NC(=O)OC)C(F)(F)C(F)(F)C(F)(F)C(F)F)N(CC)CC (stereo not drawn),-6.34%,
CC(=O)c1cnn(-c2cc(Oc3ccc(F)cc3)ncn2)c1C,-13.4%,
CCOC(=O)c1sc(NC(=O)COc2ncnc3ccccc23)c(C(=O)OCC)c1C,-28%,
O=C(CSc1ncnc2sccc12)NC1CCS(=O)(=O)C1 (stereo not drawn),1.97%,
CCN(CC)CCOc1ccc2c(c1)C(=NNC(=O)c1ccccn1)c1cc(OCCN(CC)CC)ccc1-2,,3.26 µM (active)
Cc1cnc(CNc2cc(-c3c(C)noc3C)ncn2)cn1,-11.7%,
Cc1ccc(NC(=O)CSc2nnc(CNC(=O)c3ccccc3F)o2)cc1Cl,6.65%,

SMILES,"activity change, negative = growth inhibition",Potency
O=C(Cn1cc(C(=O)c2cccs2)c2ccccc21)NCc1cccs1,-28.4%,
CC(C)(C)n1nnnc1C(c1ccccc1F)N1CCN(C(=O)c2ccco2)CC1 (stereo not drawn),-12.2%,
C=CCn1c(SCC(=O)NC(=O)Cc2ccccc2)nc2ccccc2c1=O,1.77%,
O=C(Nc1cccc(F)c1)N1C2CCC1CC(O)(c1cccnc1)C2 (stereo not drawn),-5.57%,
O=C(Nc1ccc2nc(SCC(=O)N3CCc4ccccc43)sc2c1)c1ccccc1F,-22%,
CC(C)(C)c1ccc(C(=O)NCCC(=O)NCc2ccco2)cc1,-22.6%,
CCC(CO)Oc1cc(NC(=O)c2cccc(F)c2)c2ncn(C(C)C)c2c1 (stereo not drawn),-28.2%,
Cc1ccc2c(=O)cc(C(=O)NCCc3ccc(S(N)(=O)=O)cc3)oc2c1C,-26.4%,
O=C(c1cnccn1)N1CCC[C@@]2(CCN(Cc3ccncc3)C2)C1,1.51%,
Cc1cc(C(F)(F)F)nn1-c1nc(-c2ccco2)cc(C(F)(F)F)n1,-10.8%,
CCOC(=O)CSc1nnc(NC(=O)c2cccc(S(=O)(=O)N3CCCC3)c2)s1,13.6%,
OC(COc1ccccc1)Cn1cc(Br)cn1 (stereo not drawn),24%,
COc1cc(OC)cc(C2=Cc3ccccc3C(CC(=O)c3ccco3)N2c2ccc(-c3cnc(OC)nc3)cc2)c1 (stereo not drawn),-20.1%,
O=C(Nc1cccc(NC(=O)c2ccccc2[N+](=O)[O-])c1)c1ccccc1Cl,-14.8%,
CCN1CCN(CCCCOc2ccccc2F)CC1,-12.2%,
COc1ccc(CCNC(=O)CCCCn2c(=O)c3ccccc3n(Cc3ccccc3)c2=O)cc1OC,,20.6 µM (active)
Cc1ccc(CN2COc3cc(C)c4c(oc(=O)c5ccccc54)c3C2)cc1,-25.3%,
Cn1cnnc1Sc1ccc(S(C)(=O)=O)cc1[N+](=O)[O-],-23.8%,
CCOc1ccc2nc(N3CCC(C(=O)Nc4cc(C)ccc4C)CC3)sc2c1,,16.4 µM (active)
COc1cccc(NC(C)=[N+](C)CCNS(=O)(=O)c2ccc(Cl)cc2)c1,-23.4%,
COc1cc(OC)cc(C(=O)Nc2nnc(SCC(=O)NCC3CCCO3)s2)c1 (stereo not drawn),5.33%,
Cc1cccc(C(=O)Nc2ccccc2-c2nnn(CC(=O)Nc3ccc4c(c3)OCCO4)n2)c1,-29.8%,
O=C(c1ccccc1Cl)N(Cc1ccccc1F)N1C(=O)CCCC1=O,1.49%,
CN1CCCc2cc(C#N)c(=O)[nH]c21,-0.386%,
C/C(=N\NC(=O)c1cccnc1)c1ccc(-n2ccnc2)cc1,-4.41%,
Cc1csc2ncc(C(=O)N(Cc3ccccc3)c3ccccn3)c(=O)n12,-24.4%,

SMILES,"activity change, negative = growth inhibition",Potency
COc1cccc(CNC(=O)c2nnn(CC(=O)Nc3cc(C)ccc3C)c2N)c1,7.96%,
Cc1ccc(S(=O)(=O)NCC(=O)N(CC(=O)NCC2CCCO2)c2cccc(F)c2)cc1 (stereo not drawn),-5.08%,
COc1cc(OC)cc(C(=O)Nc2ccc3nc(Nc4cccc(C(F)(F)F)c4)cc(C)c3c2)c1,,5.8 µM (active)
CCc1ccc(OCC2c3cc(OC)c(OC)cc3CCN2C(C)=O)cc1 (stereo not drawn),,13 µM (active)
CC(C)Oc1ccc(C(=O)NCC(=O)Nc2ccc3c(c2)CCC3)cc1,-11.2%,
COc1ccccc1CNC(=O)CCn1c(=O)sc2ccccc21,-9.01%,
Cc1ccc(NC(=O)c2cc3cc(C)ccc3n2C)cc1,-21.4%,
C=CCn1c2c(c3ccccc31)CCC2,-24.3%,
O=C(Nc1ccc2c(c1)CCC2)c1ccc(Br)s1,-21.1%,
O=C(COC(=O)c1cc(S(=O)(=O)N2CCCCC2)ccc1Cl)NCc1ccco1,-21.6%,
Cc1cc2c(cc1S(=O)(=O)NCc1ccc(Cl)cc1)OCC(=O)N2,2.83%,
COC(=O)[C@H](CCSC)NC(=O)Nc1ccc(OC)cc1,8.53%,
CC[C@H](C)C(=O)N[C@H]1CCCN1C(=O)/C=C/c1ccccc1,7.88%,
CCOCCCNC(=O)C(NC(=O)c1ccc(=O)[nH]c1)c1ccc(Cl)cc1 (stereo not drawn),-14.6%,
Cc1c(NS(=O)(=O)c2ccc(Cl)cc2)c(=O)n(-c2ccccc2)n1C,-6.89%,
O=C(C[n+]1cc(-c2ccc(Cl)c(Cl)c2)n2c1CCC2)c1cccs1,,18.4 µM (active)
O=C(Nc1ccc(OCC(=O)N2CCOCC2)cc1)c1cc(F)c(F)cc1Cl,-18.8%,
CC1(C)OC(=O)C(=CNC(CO)C(=O)O)C(=O)O1 (stereo not drawn),-11.9%,
Fc1ccccc1Cc1ccc(Cl)nn1,5.81%,
COC(=O)c1ccc2c(c1)S(=O)(=O)NC2C (stereo not drawn),4.44%,
CC(C)Cn1c(N)c(C(=O)COC(=O)CN2C(=O)C3CC=CCC3C2=O)c(=O)n(C)c1=O (stereo not drawn),,9.2 µM (active)
CCOc1ccc(S(=O)(=O)N2CCN=C2Cc2ccccc2)cc1C,-25.1%,
CCC(C)NC(=O)C1CCC(=O)N1Cc1ccc(C)cc1 (stereo not drawn),4.13%,
COc1ccc2[nH]c(=O)c(CN(Cc3nnnn3CCc3ccccc3)CC3CCCO3)cc2c1 (stereo not drawn),,9.2 µM (active)
CNC(=O)c1ccsc1NC(=O)c1ccc(S(=O)(=O)N2CCOCC2)cc1,,23.1 µM (active)
